Screening results (PubChem BioAssay)
The list is not random: actives were taken first. Their share in the collection is about 8%.
ELG1 repair inh: qHTS screen for small molecules that inhibit ELG1-dependent DNA repair in human embryonic kidney (HEK293T) cells expressing luciferase-tagged ELG1; Potency, µM (titrated, usually from 46.1 µM), inactives show at the highest dose activity change, negative = inhibition, hits mostly inhibitors; 330,000 compounds, 2.3% hits; HEK293T ELG1-luciferase reporter, luminescence, 16 h; DNA damage induced by 5-fluorouridine; note: potency is the fitted concentration of half-maximal effect; nearly all actives have a fitted effect of over 55% in size
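Overnight (16 hr) co-exposure of 2,000 cells/well to 5-fluorouridine and compound at 37 °C preceded detection. Luciferase was quantified via ONE-Glo luminescence; loss of signal denotes inhibition.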
FBPA coupling cs: qHTS Assay for Inhibitors of Fructose-1,6-bisphosphate Aldolase from Giardia Lamblia: Coupling assay counterscreen. coupling enzyme system counterscreen, AmpLite Red fluorescence. activity change, negative = inhibition, % at 58.2 µM, hits read low. 290,000 compounds, 0.67% hits. AID 2472, 2010; in the data active = activity change below about -30%
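First, compound is pin-transferred into glyceraldehyde-3-phosphate coupling-enzyme reagent at 57.5 uM final and held 10 min at RT. Next, substrate, coupling system and AmpLite Red are added. After 20 min RT, fluorescence (525/598 nm) is read.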
TSHR antag: Antagonists of the Thyroid Stimulating Hormone Receptor: HTS campaign. Thyrotropin receptor (Homo sapiens), P16473. TSHR-expressing cells, TSH-stimulated cAMP HTRF, 2 h; active compounds read low. activity change, negative = inhibition, % at 11.5 µM. 330,000 compounds, 0.2% hits. AID 504810, 2011;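 active = activity change below a set negative limit, meaning inhibition stronger than a set level, cut at about -70% in these data; inconclusive = activity change between two set negative limits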
Target sequence (P16473 whole entry, looked up): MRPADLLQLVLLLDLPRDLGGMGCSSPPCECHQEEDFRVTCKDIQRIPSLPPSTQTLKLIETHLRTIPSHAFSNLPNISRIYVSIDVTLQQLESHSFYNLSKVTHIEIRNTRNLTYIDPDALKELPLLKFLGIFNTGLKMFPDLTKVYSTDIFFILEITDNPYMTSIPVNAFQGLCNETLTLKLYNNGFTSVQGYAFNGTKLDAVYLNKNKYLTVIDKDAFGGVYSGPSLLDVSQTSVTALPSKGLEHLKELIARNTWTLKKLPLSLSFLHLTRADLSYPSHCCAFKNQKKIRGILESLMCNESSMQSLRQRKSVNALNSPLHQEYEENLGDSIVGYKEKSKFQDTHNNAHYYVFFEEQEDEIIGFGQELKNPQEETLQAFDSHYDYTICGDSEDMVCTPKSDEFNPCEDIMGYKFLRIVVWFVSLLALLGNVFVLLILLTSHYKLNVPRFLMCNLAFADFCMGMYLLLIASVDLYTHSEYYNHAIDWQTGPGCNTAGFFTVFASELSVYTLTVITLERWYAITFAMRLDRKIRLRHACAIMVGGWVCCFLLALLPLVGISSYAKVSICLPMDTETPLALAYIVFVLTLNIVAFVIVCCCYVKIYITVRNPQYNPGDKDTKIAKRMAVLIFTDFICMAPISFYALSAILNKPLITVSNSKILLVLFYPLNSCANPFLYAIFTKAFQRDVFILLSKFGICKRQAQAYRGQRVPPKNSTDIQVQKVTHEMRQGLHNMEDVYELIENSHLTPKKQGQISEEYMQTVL
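Freshly harvested TSHR cells receive pin-tooled compound, then EC80 TSH at 4nM final. After 2 hours at 37 deg C, antibody in lysis buffer and cAMP-d2 are added; 30 minutes at ambient temperature precede the HTRF read.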
RORgamma inh: qHTS for inhibitors of ROR gamma transcriptional activity | Nuclear receptor ROR-gamma (Mus musculus), P51450 | Drosophila S2 Gal4-RORgamma UAS-luciferase reporter, 20 h | Potency, µM (titrated, usually from 53.6 µM), for inactives: top-dose activity change, negative = inhibition, most hits filed as inhibitors | 310,000 compounds, 5.4% hits | AID 2551, 2010; note: potency is the fitted concentration of half-maximal effect; nearly all actives have a fitted effect of over 60% in size
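Drosophila S2 cells stably expressing Gal4-DBD/mouse RORγ fusion under metallothionein promoter plus UAS-luciferase; compound 1 h, then 700 uM CuSO4 induction for 20 h at ambient temperature; inhibition read as reduced luminescence.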
Gal4-VP16 FLuc: VP16 counterscreen qHTS for inhibitors of ROR gamma transcriptional activity; Drosophila S2 Gal4-VP16 UAS-luciferase, luminescence, 20 h; 310,000 compounds, 3.5% hits; AID 2546, 2010; Potency, µM (series often up to 53.6 µM), for inactives: at the highest dose activity, negative = inhibition, actives largely listed as inhibitors;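 note: Gal4-VP16 expression switched on by copper sulfate through the metallothionein promoter; potency is the fitted concentration of half-maximal effect; nearly all actives have a fitted effect of over 50% in size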
* marks the source's active call; other numbers are inactive results; ? = inconclusive; / = not tested or not shown; [ ] = remark or other dose. Unless noted, calls come from the whole dose curve; as a rule, active = well fitted curve in the direction sought with a large enough effect; inconclusive = small, poorly fitted or top-dose-only effect, or another doubt; inactive = no such curve, though single readings can be large; an effect the other way counts as inactive or inconclusive. % is set by controls: 0 for no effect and ±100 for the full control effect.

SMILES	ELG1 repair inh	FBPA coupling cs	TSHR antag	RORgamma inh	Gal4-VP16 FLuc
C/C(CCN1CCCCc2nc(C)c(C)cc21)=N\OC[C@@H](C)[C@H](OCc1ccccc1)C(C)C	/	-0.2	/	15.1%[10 µM]	6.5%[10 µM]
COc1cccc(-n2nnnc2S(C)(=O)=O)c1	?	5.4	-23.8	3.16µM*	5.01µM*
CCc1nc2ccccc2n1Cc1ccccc1OC	0.0%	2.0	-10.7	7.08µM*	?
Fc1ccc(N2CCN(C3=Nc4cccc5cccc3c45)CC2)cc1	?	-4.5	-3.2	12.6µM*	-5.0%
CCCCC(=O)NC(c1ccco1)c1cc(Cl)c2cccnc2c1O (stereo unspecified)	15.1%	1.1	-17.8	-0.1%	0.3%
CCn1ncc(Cl)c1C(=O)NC(=S)Nc1c(C)cc(C)cc1[N+](=O)[O-]	-5.1%	-4.8	-6.1	1.26µM*	12.6µM*
COc1cc(NC(=O)c2ccc(Cl)cc2)c(Cl)cc1NC(=O)c1cccnc1	-3.4%	3.2	-5.7	?	-1.4%
CC(c1ccco1)N(C(=O)COc1ccc(Cl)cc1Cl)c1ccccn1 (stereo unspecified)	?	-0.1	-27.0	?	11.2µM*
COCCN(C(=O)COC(=O)/C=C/c1cccc(C(F)(F)F)c1)c1c(N)n(CC(C)C)c(=O)[nH]c1=O	3.0%	/	-8.8	/	/
Cc1ccc(C(=O)Nc2nc(-c3ccccc3)c(-c3ccccc3)o2)cc1	-0.5%	-2.7	-7.6	5.01µM*	5.62µM*
CC(C)(C)c1ccc(NC(=S)NCc2cccs2)cc1	25.0%	0.9	-17.7	7.08µM*	10µM*
O=c1c(Cl)c(N2CCOCC2)cnn1-c1nc2ccccc2[nH]1	?	1.6	3.9	?	?
COC(=O)c1nn(-c2ccc(OC)cc2)c(=O)cc1O	?	-0.6	5.2	4.3%	-9.7%
NC(=O)c1ccsc1NC(=O)c1ccc(S(=O)(=O)N2CCCc3ccccc32)cc1	20.6µM*	-3.0	-15.2	?	-12.4%
Cc1cccc(NC2=NC(=S)N(c3ccc(C(=O)O)cc3)C23CCCCC3)c1	1.3%	9.3	13.8	1.3%	-4.7%
CCC(C(=O)Nc1ccc(C(=O)Nc2ccccc2C(=O)O)cc1)c1ccccc1 (stereo unspecified)	7.2%	/	-20.5	20.0%	13.2%
CCn1c(=O)cc(OCC(=O)NCc2ccco2)c2ccccc21	?	1.4	-3.8	4.4%	1.2%
Cc1ccc2nc(SC(C(=O)Nc3ccc(F)cc3)c3ccccc3)[nH]c2c1 (stereo unspecified)	-14.7%	4.4	-18.1	12.6µM*	?
COc1cc(C(=O)Nc2nc(-c3ccc(F)cc3)cs2)ccc1OCC(=O)N1CCOCC1	?	-2.4	-3.3	?	-16.1%
CC[C@H](C)[C@H](NC(=O)[C@H](CCC(=O)O)NC(=O)[C@H](CC(N)=O)NC(=O)[C@@H](N)[C@@H](C)O)C(=O)N[C@H](C(=O)N[C@@H](CCC(=O)O)C(=O)N[C@@H](CCC(=O)O)C(=O)N[C@@H](CCC(N)=O)C(=O)N[C@@H](Cc1ccc(O)cc1)C(=O)N[C@H](C(=O)N1CCC[C@H]1C(=O)N[C@@H](CCC(N)=O)C(=O)N[C@@H](CO)C(=O)N[C@@H](CC(C)C)C(=O)N[C@@H](C)C(=O)N[C@H](C(=O)N[C@@H](CC(C)C)C(=O)N[C@@H](CCC(=O)O)C(=O)N[C@@H](CO)C(=O)N[C@H](C(=O)N[C@@H](Cc1ccccc1)C(=O)N[C@@H](CCC(N)=O)C(=O)N[C@@H](CCC(=O)O)C(=O)N[C@@H](CC(C)C)C(=O)NCC(=O)N[C@@H](CCCCN)C(=O)N[C@@H](CC(C)C)C(=O)N[C@H](C(=O)NCC(=O)N1CCC[C@H]1C(=O)N[C@@H](CC(N)=O)C(=O)N[C@@H](CO)C(=O)N[C@@H](CCC(N)=O)C(=O)O)[C@@H](C)O)C(C)C)[C@@H](C)O)[C@@H](C)O)C(C)C	/	1.7	/	3.0%	-3.5%
CCOC(=O)CN=C1CC(C)(C)CC2=C1Sc1ncnc(N(C)C)c1N2	?	-47.4*	-1.0	11.2µM*	?
Cc1ccc(-n2nc(C)c3c(C)c(CCC(=O)NCc4ccco4)c(C)nc32)cc1	23.1µM*	-1.2	-11.1	-31.6%	-13.6%
CC[C@@H]1C/C=C\Cc2ccccc2[C@@H](C(=O)C[C@@H](O)CC(C)=O)OC1=O	-2.8%	/	-4.9	/	/
